Test results: PubChem BioAssay AID651558 (National Center for Advancing Translational Sciences (NCATS), 2012)
The whole screen tested about 1,200 compounds, of which about 480 (40%) were called active. About 29% were inconclusive and are not listed. Calls follow the shape of the dose curve; as a rule, active = well fitted inhibition curve with a large enough effect; inconclusive = small, poorly fitted or top-dose-only effect; inactive = no such curve, though single readings can be large or run the other way. Some of the results follow.
Potency is read from the fitted curve at half-maximal effect.

Assay: qHTS Assay to Find Inhibitors of Chronic Active B-Cell Receptor Signaling: Hit Validation in Primary Screen; also: nearly all actives have a fitted effect of over 75% in size
Conditions: ABC-DLBCL IkB-luc/CBR ratio luminescence, 4 h; series mostly up to 46.1 µM
Summary of the method: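 Concentration series (3 nM to 46 uM) tested on TMD8 cells induced with doxycycline for 4 h. Filter-corrected green (IkBa fusion) over red (unfused) luciferase signal; Data were normalised to 10 uM MG-132 and untreated cell wells.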
For `COc1ccccc1NS(=O)(=O)c1ccc(-c2cnc(C3CC3)o2)cc1`, the Potency was “inactive”.
In the case of `COc1ccc(/C=C/C(=O)c2cc(Br)ccc2OC(=O)c2ccco2)cc1OC`, the Potency is reported as 5.8 µM (active).
With `Cc1c(/C=N\NC(=O)C2COc3ccccc3O2)c2ccccc2n1C` (stereo not given) the Potency was 2.59 µM (active).
In the case of `CCOc1ccc(N(CC(=O)Nc2ccccc2OCC)S(=O)(=O)c2c(C)noc2C)cc1`, the Potency is reported as 2.91 µM (active).
For `C/C(=N\NC(=O)C(C)n1nc(C)c([N+](=O)[O-])c1C)c1ccccc1O` (stereo not given), the Potency was “inactive”.
For `CC(=O)N1CC(=O)N=C1SCC(=O)Nc1nc(C)c(-c2ccccc2)s1`, the Potency was 23.1 µM (active).
With `Cc1noc(C)c1COc1cccc(C(=O)OCC(=O)N2CC(=O)Nc3ccccc32)c1` the Potency was 20.6 µM (active).
In the case of `N#Cc1ccccc1NC(=O)c1cccc(COc2ccc(Cl)cc2Cl)c1`, the Potency is reported as “inactive”.
For `COc1ccc(-c2noc(CSc3nc(N)c(-c4ccccc4)c(=O)[nH]3)n2)cc1`, the Potency was 8.2 µM (active).
With `CCCCNC(=S)NNC(=O)CCn1nc(C)c(Br)c1C` the Potency was “inactive”.
In the case of `Cc1cc(NC2CCCCC2)nc2ccccc12`, the Potency is reported as “inactive”.
For `CCOc1ccc2c(c1)OC(c1ccc(OC)cc1)(C(F)(F)F)NC2=O` (stereo not given), the Potency was 11.6 µM (active).
With `CCc1ccc2oc(=O)cc(CN3CCCCC3C)c2c1` (stereo not given) the Potency was “inactive”.
With `COc1cccc(/C=N/Nc2nc(Nc3ccccc3)nc(-n3nc(C)cc3C)n2)c1O` the Potency was 0.92 µM (active).
For `Cc1ccc2c(c1)C(=O)C(=O)N2CCOc1ccccc1`, the Potency was 20.6 µM (active).
For `C/C(=N\NC(=S)NCCc1ccccc1)c1cccc(Br)c1`, the Potency was “inactive”.
In the case of `Cc1ccc(Cl)cc1NC(=S)N/N=C/c1cccc2ccccc12`, the Potency is reported as “inactive”.
With `COc1ccccc1C(=O)Nc1ccccc1SC(=O)c1ccccc1OC` the Potency was 7.31 µM (active).
With `COc1ccc(/C=N/NC(=O)CCn2cnc(-c3ccccc3)c2-c2ccccc2)cc1` the Potency was 2.31 µM (active).
For `COc1cc(Nc2c3c(nc4ccccc24)CCC3)cc(OC)c1OC`, the Potency was 18.4 µM (active).
With `COCCCNC(=O)C(=O)Nc1ccc2c(c1)N(S(=O)(=O)c1cccs1)CCC2` the Potency was 16.4 µM (active).
With `COc1cc(C(=O)c2cocc2C(=O)c2ccc3c(c2)OCO3)cc(OC)c1OC` the Potency was 14.6 µM (active).
In the case of `COc1ccc(-c2cnc3c(c2)CCC3(C#N)C#N)cc1`, the Potency is reported as 3.66 µM (active).
With `COc1ccc(-c2c(C)nn3c(N)c(C#N)cnc23)cc1OC` the Potency was 20.6 µM (active).
With `Cc1ccc(/C=N/NC(=O)COc2ccccc2-c2ccccc2)cc1` the Potency was 0.291 µM (active).
With `Cc1cc(C)c(S(=O)(=O)Nc2ccc3c4c(cccc24)CC3)c(C)c1` the Potency was 1.16 µM (active).
With `CCOc1cc(/C=C2\CN(C)C/C(=C\c3ccc(O)c(OCC)c3)C2=O)ccc1O` the Potency was 6.51 µM (active).
In the case of `CCn1c2ccccc2c2cc(NC(=O)c3cc(OC)cc(OC)c3)ccc21`, the Potency is reported as 2.06 µM (active).
In the case of `Cc1ccc(NC(=O)C(=O)NCC2CCCN2S(=O)(=O)c2cccs2)cc1C` (stereo not given), the Potency is reported as “inactive”.
With `COc1ccc(N2C(=O)CS/C2=N\C(=S)Nc2ccccc2)cc1` the Potency was “inactive”.
With `Cc1ccccc1C(=O)N1CCC(C(=O)N2CCN(Cc3ccc4c(c3)OCO4)CC2)CC1` the Potency was “inactive”.
For `CC(O)c1cccc(-c2ccc(CN3C[C@]4(CO)O[C@@H](CO)C[C@@H]4S3(=O)=O)cc2)c1` (stereo not given in full), the Potency was “inactive”.
For `COc1ccc(-c2csc(C3=C(O)CN(CCCN4CCCC4=O)C3=N)n2)cc1OC`, the Potency was 18.4 µM (active).
In the case of `COc1ccc(OC)c(C2C3=C(COC3=O)Nc3cc4c(cc32)OCO4)c1` (stereo not given), the Potency is reported as 0.366 µM (active).
With `COc1cc(C(=O)N/N=C(\C)Cc2ccccc2)cc(OC)c1OC` the Potency was “inactive”.
For `O=C(CSc1cc(Cl)ccc1Cl)Nc1ccc(N2CCOCC2)cc1`, the Potency was “inactive”.
In the case of `O=C(Oc1c(CN2CCOCC2)cc(Cl)c2cccnc12)c1ccccc1Cl`, the Potency is reported as “inactive”.
For `COC(=O)CCC(=O)NC(=S)Nc1sc(C)c(C)c1C(N)=O`, the Potency was 4.61 µM (active).
For `COc1cc(-c2noc(C)c2/C=C/c2ccc(OC(C)=O)cc2)cc(OC)c1OC`, the Potency was 4.61 µM (active).
With `CCOc1cc(C(=O)N/N=C/C2CC=CCC2)cc(OCC)c1OCC` (stereo not given) the Potency was “inactive”.
For `COc1cccc(N2CC(O)=C(c3nc4ccccc4s3)C2=N)c1`, the Potency was 23.1 µM (active).
For `Cc1csc(N/N=C/c2ccccn2)n1`, the Potency was “inactive”.
In the case of `N#Cc1cccc2c1-c1ccccc1/C2=N/NC(N)=S`, the Potency is reported as “inactive”.
For `COc1ccc(C2=NOC(C(=O)NCc3ccc(F)cc3)C2)cc1` (stereo not given), the Potency was 18.4 µM (active).
With `Cc1ccc(C)c(-n2c3nc(=O)[nH]c(=O)c-3cc3cc([N+](=O)[O-])ccc32)c1` the Potency was “inactive”.
For `CCCNc1nc(-c2ccccc2)c(C(=O)OCC)cc1C#N`, the Potency was 18.4 µM (active).
In the case of `CCOc1cc(/C=C(/C#N)C(=O)Nc2ccc(O)cc2)cc(Br)c1O`, the Potency is reported as 2.06 µM (active).
In the case of `O=[N+]([O-])c1cc(/C=N/O)ccc1Sc1ccccc1`, the Potency is reported as “inactive”.
In the case of `CCOc1ccc(S(=O)(=O)NCc2ccccn2)cc1NC(=O)c1ccccc1F`, the Potency is reported as 8.2 µM (active).
For `C=CCn1c(SC2CCOC2=O)nc2sc(C)c(C)c2c1=O` (stereo not given), the Potency was “inactive”.
For `O=C(COc1ccc(C(=O)c2ccccc2)cc1)NCc1ccc(F)cc1`, the Potency was 4.61 µM (active).
In the case of `CCOc1ccc(C(=O)NC(=S)Nc2cccc(S(=O)(=O)NC3=NCCC3)c2)cc1`, the Potency is reported as 18.4 µM (active).
With `Cc1ccccc1N=Nc1c(C)[nH]n(C(N)=S)c1=O` the Potency was “inactive”.
With `CCN(CC(=O)Nc1ccccc1SC)Cc1nc2ccccc2c(=O)[nH]1` the Potency was “inactive”.
For `COc1cc(C(=O)N/N=C(\C)c2ccc3c(c2)OCO3)cc(OC)c1OC`, the Potency was 18.4 µM (active).
In the case of `CCOc1ncccc1C(=O)N1CCN(c2cccc(C)c2C)CC1`, the Potency is reported as 5.8 µM (active).
In the case of `O=C(/C=C\c1ccco1)Nc1cc([N+](=O)[O-])ccc1F`, the Potency is reported as 1.84 µM (active).
For `CCCC(C)NC(=O)c1ccc(C2SCC(=O)N2Cc2ccco2)cc1` (stereo not given), the Potency was “inactive”.
In the case of `O=C(N/N=C/C(Br)=C\c1ccccc1)c1n[nH]c2c1CCC2`, the Potency is reported as 2.06 µM (active).
With `Cc1ccc2nc(SCC(=O)Nc3cc(C(F)(F)F)ccc3N3CCOCC3)[nH]c2c1` the Potency was 2.06 µM (active).
With `O=C(Oc1c(CN2CCOCC2)cc(Cl)c2cccnc12)c1cccs1` the Potency was “inactive”.
In the case of `COc1cc(-c2noc(C)c2/C=C/c2ccc(N)cc2)cc(OC)c1OC`, the Potency is reported as 1.3 µM (active).
For `CCn1ncc(C2=NOC(C(=O)NCc3ccccc3)C2)c1C` (stereo not given), the Potency was 18.4 µM (active).
In the case of `CCOc1cc(/C=N/O)ccc1OCc1ccccc1F`, the Potency is reported as “inactive”.
With `CCOc1cccc(/C=C/c2ccc3cccc(O)c3n2)c1OC` the Potency was “inactive”.
For `COc1ccc2c(c1)sc1nc(-c3ccccc3)cn12`, the Potency was 3.26 µM (active).
For `CCN1C(=O)C(O)(C2COC(C)(C)CC2=O)c2cc(Br)ccc21` (stereo not given), the Potency was 18.4 µM (active).
In the case of `O=C(COc1ccc(-c2ccccc2)cc1)N1CCN(S(=O)(=O)Cc2ccccc2)CC1`, the Potency is reported as “inactive”.
For `O=C(c1ccc(CS(=O)c2ccccc2Cl)o1)N1CCN(c2ccccc2)CC1` (stereo not given), the Potency was 14.6 µM (active).
For `O=C(O)CCCCCCCCc1cn(Cc2ccc(C(=O)c3ccccc3)cc2)nn1`, the Potency was “inactive”.
In the case of `O=C1N/C(=N/N=C/c2ccccc2O)SC1Cc1ccc(F)cc1` (stereo not given), the Potency is reported as 9.2 µM (active).
For `CCCC(=O)Nc1ccc(C(=O)N/N=C/c2cccnc2)cc1`, the Potency was “inactive”.
With `N#CC1=C2SCC(O)(c3ccccc3)N2C(=O)CC1c1ccccc1` (stereo not given) the Potency was 18.4 µM (active).
With `CCN(CC)c1ccc(NC(=O)c2cc(OC)cc(OC)c2)c(C)c1` the Potency was 6.51 µM (active).
In the case of `O=C(O)CCCN1C(=O)/C(=C\c2ccccc2OCc2ccccc2)SC1=S`, the Potency is reported as 7.31 µM (active).
For `CC1=C/C(=N\NC(=S)NCc2ccccc2)CC1`, the Potency was “inactive”.
In the case of `CCOc1ccccc1N1CSC2=C(C#N)C(c3c(OC)ccc4ccccc34)CC(=O)N2C1` (stereo not given), the Potency is reported as “inactive”.
For `COc1ccc(C2CC(=O)Oc3cc(OC)c(OC)c(OC)c32)cc1` (stereo not given), the Potency was “inactive”.
For `S=C(Nc1ccccc1Cl)N(Cc1ccccc1)Cc1ccccn1`, the Potency was “inactive”.
For `COC(=O)c1cnc(Oc2ccc(NC(=O)NC(=O)c3c(OC)cccc3OC)cc2)cc1C(F)(F)F`, the Potency was 1.84 µM (active).
In the case of `CC1=Nc2cc(C(=O)NCCCOC(C)C)ccc2Sc2ccc(C)cc21`, the Potency is reported as 7.31 µM (active).
With `COc1cc(OC)cc(C(=O)NCC(=O)Nc2ccc(-c3ccccc3)cc2)c1` the Potency was 20.6 µM (active).
In the case of `CC1=C(C(=O)Nc2ccc(CC(=O)NCc3ccc(OC(C)C)cc3)cc2)SCCO1`, the Potency is reported as 1.3 µM (active).
In the case of `CCCCNC(=S)N=Nc1c(O)[nH]c2ccccc12`, the Potency is reported as “inactive”.
For `N#CC1=C2SCC(O)(c3ccccc3)N2C(=O)CC1c1cccs1` (stereo not given), the Potency was 13 µM (active).
In the case of `N#CCSc1nc(N)c(C#N)c(C2CCCCC2)c1C#N`, the Potency is reported as “inactive”.
For `Cc1cc(Cl)ccc1OCCCC(=O)NO`, the Potency was 16.4 µM (active).
With `COc1cccc(C(=O)Nc2ccc3c(cc2=O)[C@@H](NC(C)=O)CCc2cc(OC)c(OC)c(OC)c2-3)c1` the Potency was 23.1 µM (active).
With `OC[C@H]1O[C@@H](n2cnc3c(Nc4ccccc4)ncnc32)[C@H](O)[C@@H]1O` the Potency was 7.31 µM (active).
With `CNC(=S)N/N=C(\C)c1cccc([N+](=O)[O-])c1` the Potency was “inactive”.
With `CCOc1ncccc1C(=O)N1CCN(c2cc(Cl)ccc2C)CC1` the Potency was 8.2 µM (active).
With `COc1ccccc1CNS(=O)(=O)c1ccc(-c2cnc(C3CC3)o2)cc1` the Potency was 16.4 µM (active).
In the case of `CCn1c2ccccc2c2cc(NC(=O)c3cc(OC)c(OC)c(OC)c3)ccc21`, the Potency is reported as 0.731 µM (active).
For `CCC1=Nc2cc(C(=O)NCCCOC(C)C)ccc2Sc2ccc(C)cc21`, the Potency was 2.59 µM (active).
In the case of `Cc1ccc(/C=N/NC(=O)c2cc(-c3cccnc3)nc3ccccc23)cc1`, the Potency is reported as 2.31 µM (active).
With `CCc1ccc(CCC(=O)Nc2sc3c(c2C#N)CCCC3)o1` the Potency was 5.8 µM (active).
With `CNC(=S)N/N=C/c1ccco1` the Potency was “inactive”.
With `O=C(N/N=C/c1ccccc1)c1[nH]c2ccc(Br)cc2c1-c1ccccc1` the Potency was 0.517 µM (active).
In the case of `O=C(COc1ccccc1-c1ccccc1)NN=C1CCCC1`, the Potency is reported as “inactive”.
In the case of `COc1ccccc1NC(=O)c1c(N=Cc2c(O)ccc3ccccc23)cnn1C`, the Potency is reported as 3.26 µM (active).
